# Reference: PubChem BioAssay (Tox21)
# Inconclusive results are not listed. Values without a mark were called inactive. The source made the active and inactive calls. Calls come from the whole dose curve; as a rule, active = well fitted inhibition curve with a large enough effect in the repeat runs; inconclusive = weak or mixed curves; inactive = no such curve, though single readings can be large or run the other way.
# Biological target: Cytochrome P450 2C19 (Homo sapiens) (UniProt P33261)
# Assay: Cytochrome P450 Family 2 Subfamily C Member 19 (CYP2C19) small molecule antagonists: luciferase reporter qHTS assay (AID 1671197); note: nearly all actives have a fitted effect of over 65% in size
# Conditions: P450-Glo CYP2C19 enzyme, luciferin luminescence, 1 h; series mostly up to 52.9 µM; activity change, negative = inhibition: at the top concentration
# Method in brief: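 Relative luminescence units recorded 20 min after the detection reagent stopped a 1 h, 37C CYP2C19 reaction on proluciferin substrate, which was started by NADPH regeneration following 10 min room-temperature compound preincubation; ketoconazole positive control.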
# % is set by controls: 0 for no effect and ±100 for the full control effect; potency is the fitted concentration of half-maximal effect.
# Cytochrome P450 2C19 (Homo sapiens), sequence (P33261 whole entry, looked up): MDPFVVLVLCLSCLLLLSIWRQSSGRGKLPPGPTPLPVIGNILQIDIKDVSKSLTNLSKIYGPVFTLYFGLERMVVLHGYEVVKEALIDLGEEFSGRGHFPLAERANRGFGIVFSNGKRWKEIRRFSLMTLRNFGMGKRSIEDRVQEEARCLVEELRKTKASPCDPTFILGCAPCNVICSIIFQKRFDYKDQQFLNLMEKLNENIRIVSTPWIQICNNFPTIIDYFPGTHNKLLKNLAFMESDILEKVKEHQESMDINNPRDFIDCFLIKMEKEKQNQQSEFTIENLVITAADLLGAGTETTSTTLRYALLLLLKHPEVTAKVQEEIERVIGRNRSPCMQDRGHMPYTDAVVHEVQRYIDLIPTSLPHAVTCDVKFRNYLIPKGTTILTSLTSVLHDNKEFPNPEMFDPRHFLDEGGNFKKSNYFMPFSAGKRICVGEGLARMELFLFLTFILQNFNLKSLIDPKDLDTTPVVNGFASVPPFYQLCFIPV
Compound,"activity change, negative = inhibition",Potency
CCOc1ccc(C(=O)OCCN(CC)CC)cc1,13.3%,–
CCCCCCOC(=O)CCCCC(=O)OCCCCCC,-22.4% [at 115 µM],–
CC1(C)C(O)C(C)(C)C1O (configuration not stated),-22.7% [at 115 µM],–
Cc1[nH]c(=O)c(C#N)cc1-c1ccc2nccn2c1,30.1%,–
CCCCCCCCCCCCCC=O,-12.1% [at 10.5 µM],–
CN1CC(=O)NC1=N,20.9%,–
CCCCCOC(=O)CCCCC,-6.1% [at 115 µM],–
CC/C=C\CC/C=C/CO,8.68% [at 115 µM],–
CC(C)(c1ccc(O)cc1)c1ccc(O)cc1,–,inactive
C[C@@H]1CCN(C(=O)[C@H](CCCN=C(N)N)NS(=O)(=O)c2cccc3c2NC[C@H](C)C3)[C@@H](C(=O)O)C1,5.49%,–
CC(C)=CCCC(C)CC(=O)O (configuration not stated),–,35.6 µM (active)
CCCC(=O)O[C@]1(C(=O)CO)CC[C@H]2[C@@H]3CCC4=CC(=O)CC[C@]4(C)[C@H]3[C@@H](O)C[C@@]21C,-9.76%,–
CCC(C)S (configuration not stated),8.24% [at 4.07 µM],–
COc1cc(C(=O)N2CCCCCCC2)cc(OC)c1OC,–,21.9 µM (active)
c1cnc(N2CCN(Cc3ccc4c(c3)OCO4)CC2)nc1,–,3.47 µM (active)
CN(C)CCCNCCCN(C)C,-16.2% [at 115 µM],–
CCOC(=O)Nc1ccc(NCc2ccc(F)cc2)nc1N,–,11 µM (active)
CC(C)CNCC(C)C,-8.46% [at 115 µM],–
C=CCOCC(CC)(CO)COCC=C,–,3.99 µM (active)
CCSC(=O)N(CC(C)C)CC(C)C,-1.27% [at 115 µM],–
N[C@H]1CN(c2c(F)cc3c(=O)c(C(=O)O)cn(C4C[C@H]4F)c3c2Cl)CC12CC2 (some centres not stated),9.86%,–
NS(=O)(=O)c1cc(C(=O)NN2C[C@H]3[C@H]4CCC(C4)[C@H]3C2)ccc1Cl,-26%,–
